Inconclusive results are not listed. Activity calls are given as the source filed them. Calls follow the shape of the dose curve; as a rule, active = well fitted curve in the direction sought with a large enough effect; inconclusive = small, poorly fitted or top-dose-only effect, or another doubt; inactive = no such curve, though single readings can be large; an effect the other way counts as inactive or inconclusive.
Columns and labels:
[1] = biological target: Glutathione peroxidase 1 (Homo sapiens) (UniProt P07203); experiment: Primary qHTS Assay for Inhibitors of Recombinant Selenoprotein Glutathione Peroxidase 1 (GPX1) (AID 1845191); details: recombinant GPX1, GR-coupled NADPH fluorescence, 15 min; series mostly up to 48.8 µM; also: nearly all actives have a fitted effect of over 65% in size
Outline: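 GR-coupled readout: NADPH consumption tracked by fluorescence, ex 340/em 450 nm, at t=0 and after 15 min at RT. Final mix 10 nM GPX1, 1 mM GSH, 0.5 mM CHP, 0.5 mM NADPH, 100 nM GR, 0.01% BSA, following 30 min enzyme–compound preincubation.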

[2] = biological target: Phospholipid hydroperoxide glutathione peroxidase GPX4 (Homo sapiens) (UniProt P36969); experiment: Primary qHTS Assay for Inhibitors of Recombinant Selenoprotein Glutathione Peroxidase 4 (GPX4) (AID 1845192); details: recombinant GPX4, GR-coupled NADPH fluorescence, 15 min; series mostly up to 50 µM; also: nearly all actives have a fitted effect of over 65% in size; as to activity change, negative = inhibition: % is scaled to controls: 0 for no effect and ±100 for the full control effect
Outline: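 Steps: GPX4 plus compound, 30 min RT; add GR/GSH/NADPH master mix; start with cumene hydroperoxide; read 340/450 nm fluorescence at 0 and 15 min. Finals were 200 nM GPX4, 1 mM GSH, 0.5 mM CHP, 0.5 mM NADPH, 100 nM GR.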

[3] = biological target: Luciferin 4-monooxygenase (Photinus pyralis) (UniProt P08659); experiment: Primary firefly luciferase (FLuc) qHTS assay for identification of artifact compounds. (AID 1845220); details: purified firefly luciferase, luminescence, 5 min; series mostly up to 54.1 µM; also: nearly all actives have a fitted effect of over 60% in size;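 as to activity change, negative = inhibition: plate controls were DMSO vehicle for no effect and no enzyme for full effect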
Outline: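 Enzymatic FLuc inhibition assay: compounds pre-exposed to luciferin/ATP (10 uM each) for 15 min, then purified P. pyralis enzyme at 10 nM added. Read-out: luminescence at 5 min.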

[4] = Primary fluorescence-based thiol-reactive (MSTI) qHTS assay for identification of artifact compounds. (AID 1845221); details: MSTI thiol-reactivity probe, 1 h; series mostly up to 53.8 µM;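 also: thiol-reactive compounds lower the probe fluorescence signal; nearly all actives have a fitted effect of over 65% in size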
Outline: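 Curve-fitted percent inhibition (4-parameter Hill) derived from fluorescence, Ex 525/Em 598 nm, scaled with Acetyl-MSTI and MSTI; 1 h incubation at room temperature.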

Phospholipid hydroperoxide glutathione peroxidase GPX4 (Homo sapiens), sequence (P36969 whole entry, looked up): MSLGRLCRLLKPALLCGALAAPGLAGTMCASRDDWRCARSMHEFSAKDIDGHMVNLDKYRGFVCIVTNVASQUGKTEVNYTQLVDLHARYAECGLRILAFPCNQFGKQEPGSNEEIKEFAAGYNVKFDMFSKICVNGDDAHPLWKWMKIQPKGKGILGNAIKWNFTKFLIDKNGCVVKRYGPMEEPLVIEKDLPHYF
Glutathione peroxidase 1 (Homo sapiens), sequence (P07203 whole entry, looked up): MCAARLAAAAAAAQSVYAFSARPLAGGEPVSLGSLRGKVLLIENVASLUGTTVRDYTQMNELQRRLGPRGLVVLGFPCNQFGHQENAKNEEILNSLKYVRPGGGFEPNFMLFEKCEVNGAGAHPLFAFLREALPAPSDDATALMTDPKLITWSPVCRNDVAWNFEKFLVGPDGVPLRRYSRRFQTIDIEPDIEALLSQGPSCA

Cc1csc(-c2nnc(Nc3ccc(Oc4ncccc4-c4ccnc(N)n4)cc3)c3ccccc23)c1
inactive: Potency [1] | Potency [2] | Potency [3] | Potency [4]

CN1c2ccccc2C(=O)N2CCc3c([nH]c4ccccc34)C21 (stereo not given)
inactive: Potency [1] | Potency [3] | Potency [4]

C[C@H](c1ccc(F)cc1CCCC(=O)O)N(c1cc(F)ccc1F)S(=O)(=O)c1ccc(Cl)cc1
inactive: Potency [1] | Potency [2] | Potency [3] | Potency [4]

CN(C)c1ccc(-c2nc3ncc(Cl)c(N4CCN(CC(=O)Nc5nccs5)CC4)c3[nH]2)cc1
inactive: Potency [3]

Cc1cc(-c2ncc(CC(=O)Nc3ccc(-c4cnccn4)cn3)cc2C)ccn1
inactive: Potency [1] | Potency [3] | Potency [4]

NC(=O)c1noc([C@H](CCCC2CCCCC2)CC(=O)NO)n1
inactive: Potency [1] | Potency [2] | Potency [3] | Potency [4]

C[C@@H](N)c1ccc(C(=O)Nc2ccnc3[nH]ccc23)cc1
inactive: Potency [1] | Potency [2] | Potency [3] | Potency [4]

O=C(CCCN1CCN(c2ccc(F)cc2)CC1)NC1c2ccccc2CSc2ccccc21 (stereo not given)
inactive: Potency [1] | Potency [3] | Potency [4]

Cc1cccc2c1CC[C@H](CN1CCC(c3c(Cl)cccc3Cl)CC1)C[C@@H]2O
inactive: Potency [1] | Potency [2] | Potency [3] | Potency [4]

Cc1ccc(C2=Nc3ccc(Cl)cc3OC2)cc1
inactive: Potency [2]

CCC(=O)N1CCN(c2ccc(-n3c(=O)ccc4cnc5ccc(-c6cnc7ccccc7c6)cc5c43)cc2C(F)(F)F)CC1
inactive: Potency [1] | Potency [2] | activity change, negative = inhibition [3] 2.1% [at 11.6 µM] | activity change, negative = thiol reactive [4] -11% [at 11.5 µM]

COc1nccc(-c2c(-c3ccc(F)cc3)ncn2C2CCNCC2)n1
inactive: Potency [1] | Potency [3] | Potency [4]

CC(C)(OCc1nn(Cc2ccccc2)c2ccccc12)C(=O)O
inactive: Potency [1] | Potency [2] | Potency [3] | Potency [4]

CN[C@@H](C)[C@H]1[C@H](O)C[C@@]2(C)[C@@H]3CC[C@H]4C(C)(C)[C@@H](NC)CC[C@@]45C[C@@]35CC[C@]12C
inactive: outcome [1] inactive [at 9.52 µM] | activity change, negative = inhibition [2] -4.33% [at 9.73 µM] | activity change, negative = inhibition [3] 1.81% [at 11.6 µM] | activity change, negative = thiol reactive [4] 7.61% [at 11.5 µM]

Cc1ccc2c(c1)C(=O)[C@]1(O)CCN(c3ccccc3)C1=N2
inactive: Potency [1] | Potency [2] | Potency [3] | Potency [4]

CC1=C[C@@H]2[C@@H]([C@@H](O)C[C@@]3(C)[C@H]2C[C@@H](C)[C@]3(O)C(=O)CO)[C@@]2(C)Cc3cnn(-c4ccccc4)c3C=C12
inactive: Potency [1] | Potency [3] | Potency [4]

COc1nccc(-c2c(-c3ccc(F)cc3)ncn2C2CCC(O)CC2)n1 (stereo not given)
inactive: Potency [1] | Potency [2] | Potency [3] | Potency [4]

CN1CCC(COc2cnc(-c3cccc(Cn4nc(-c5cccc(C#N)c5)ccc4=O)c3)nc2)CC1
inactive: Potency [1] | Potency [2] | Potency [3] | Potency [4]

O=C(CO)N1CCC(c2[nH]nc(-c3ccc(Cl)cc3)c2-c2ccncn2)CC1
inactive: Potency [1] | Potency [2] | Potency [3] | Potency [4]

— PubChem BioAssay (NCATS)
